Results on 1 molecule are retold here after PubChem BioAssay (NCATS).

In experiment [1] the target is Glutathione peroxidase 1 (Homo sapiens) (UniProt P07203). Description: Primary qHTS Assay for Inhibitors of Recombinant Selenoprotein Glutathione Peroxidase 1 (GPX1) (AID 1845191). Note: nearly all actives have a fitted effect of over 65% in size. The gist of the method:
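GR-coupled readout: NADPH consumption tracked by fluorescence, ex 340/em 450 nm, at t=0 and after 15 min at RT. Final mix 10 nM GPX1, 1 mM GSH, 0.5 mM CHP, 0.5 mM NADPH, 100 nM GR, 0.01% BSA, following 30 min enzyme–compound preincubation.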
(In general: qHTS replaces the single test concentration by a dilution series.)

In experiment [2] the target is Phospholipid hydroperoxide glutathione peroxidase GPX4 (Homo sapiens) (UniProt P36969). The experiment can be described thus: Primary qHTS Assay for Inhibitors of Recombinant Selenoprotein Glutathione Peroxidase 4 (GPX4) (AID 1845192). Note: nearly all actives have a fitted effect of over 65% in size. An outline of the steps: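 Steps: GPX4 plus compound, 30 min RT; add GR/GSH/NADPH master mix; start with cumene hydroperoxide; read 340/450 nm fluorescence at 0 and 15 min. Finals were 200 nM GPX4, 1 mM GSH, 0.5 mM CHP, 0.5 mM NADPH, 100 nM GR.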

The subject of experiment [3] is 3D7. Description: qHTS profiling for inhibitors of Plasmodium falciparum proliferation (AID 504749). Note: nearly all actives have a fitted effect of over 60% in size. Note: potency is the fitted concentration of half-maximal effect. The note with it: P. falciparum in erythrocytes, SYBR Green DNA, 72 h; series mostly up to 28.7 µM. An outline of the steps:
(§1)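 Each compound contacts P. falciparum-infected red blood cells for 72 h at 37 C; lysis buffer (Tris, EDTA, saponin, Triton X, SYBR Green I) is added and fluorescence measured next morning; values normalized to controls.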

The test system of experiment [4] is 7G8. The description is as above. The note with it: P. falciparum in erythrocytes, SYBR Green DNA, 72 h; series mostly up to 28.7 µM. The gist of the method:
as §1

Experiment [5] has as its system AS120. Described as above. The note with it: P. falciparum in erythrocytes, SYBR Green DNA, 72 h; series mostly up to 28.7 µM. The gist of the method: as §1
In experiment [6] the test system is C2A. The description is as above. The note with it: P. falciparum in erythrocytes, SYBR Green DNA, 72 h; series mostly up to 28.7 µM. An outline of the steps: as §1
The subject of experiment [7] is CP191. Described as above. The settings on record: P. falciparum in erythrocytes, SYBR Green DNA, 72 h; series mostly up to 28.7 µM. The gist of the method:
as §1

In experiment [8] the test system is CP192. The experiment is described as above. The note with it: P. falciparum in erythrocytes, SYBR Green DNA, 72 h; series mostly up to 28.7 µM. The gist of the method:
as §1

In experiment [9] the test system is CP237. The experiment is described as above. The settings on record: P. falciparum in erythrocytes, SYBR Green DNA, 72 h; series mostly up to 28.7 µM. The gist of the method:
as §1

Experiment [10] deals with CP256. The experiment is described as above. The settings on record: P. falciparum in erythrocytes, SYBR Green DNA, 72 h; series mostly up to 28.7 µM. An outline of the steps:
as §1

The test system of experiment [11] is CP262. Described as above. The note with it: P. falciparum in erythrocytes, SYBR Green DNA, 72 h; series mostly up to 28.7 µM. The gist of the method:
as §1

Experiment [12] concerns CP269. Described as above. The settings on record: P. falciparum in erythrocytes, SYBR Green DNA, 72 h; series mostly up to 28.7 µM. The gist of the method:
as §1

Experiment [13] concerns CP297. Described as above. The note with it: P. falciparum in erythrocytes, SYBR Green DNA, 72 h; series mostly up to 28.7 µM. The gist of the method:
as §1

Experiment [14] concerns CP315. The description is as above. The settings on record: P. falciparum in erythrocytes, SYBR Green DNA, 72 h; series mostly up to 28.7 µM. The gist of the method:
as §1

The test system of experiment [15] is Dd2. Described as above. The settings on record: P. falciparum in erythrocytes, SYBR Green DNA, 72 h; series mostly up to 28.7 µM. An outline of the steps:
as §1

In experiment [16] the test system is GB4. The description is as above. The note with it: P. falciparum in erythrocytes, SYBR Green DNA, 72 h; series mostly up to 28.7 µM. The gist of the method: as §1
The test system of experiment [17] is ICS. The description is as above. The note with it: P. falciparum in erythrocytes, SYBR Green DNA, 72 h; series mostly up to 28.7 µM. An outline of the steps:
as §1

For experiment [18], the system named is JCK. The experiment is described as above. The note with it: P. falciparum in erythrocytes, SYBR Green DNA, 72 h; series mostly up to 28.7 µM. The gist of the method: as §1
The subject of experiment [19] is PC49. The experiment is described as above. The settings on record: P. falciparum in erythrocytes, SYBR Green DNA, 72 h; series mostly up to 28.7 µM. An outline of the steps:
as §1

Experiment [20] relates to TAB113. The experiment is described as above. The settings on record: P. falciparum in erythrocytes, SYBR Green DNA, 72 h; series mostly up to 28.7 µM. The gist of the method:
as §1

The subject of experiment [21] is TAB165. The description is as above. The note with it: P. falciparum in erythrocytes, SYBR Green DNA, 72 h; series mostly up to 28.7 µM. The gist of the method:
as §1

Experiment [22] concerns W2. Described as above. The settings on record: P. falciparum in erythrocytes, SYBR Green DNA, 72 h; series mostly up to 28.7 µM. An outline of the steps: as §1

Records with an inconclusive call do not appear. A number with no mark means an inactive call. Active and inactive are the calls of the source. Calls come from the whole dose curve; as a rule, active = well fitted inhibition curve with a large enough effect; inconclusive = small, poorly fitted or top-dose-only effect; inactive = flat fitted curve, though single readings scatter.

Glutathione peroxidase 1 (Homo sapiens), sequence (P07203 whole entry, looked up): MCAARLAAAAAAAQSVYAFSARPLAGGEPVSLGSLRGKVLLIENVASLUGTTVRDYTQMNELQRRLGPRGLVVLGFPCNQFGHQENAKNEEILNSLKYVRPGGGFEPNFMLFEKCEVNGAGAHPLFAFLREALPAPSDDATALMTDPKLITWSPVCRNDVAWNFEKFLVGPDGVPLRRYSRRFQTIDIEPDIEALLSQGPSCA
Phospholipid hydroperoxide glutathione peroxidase GPX4 (Homo sapiens), sequence (P36969 whole entry, looked up): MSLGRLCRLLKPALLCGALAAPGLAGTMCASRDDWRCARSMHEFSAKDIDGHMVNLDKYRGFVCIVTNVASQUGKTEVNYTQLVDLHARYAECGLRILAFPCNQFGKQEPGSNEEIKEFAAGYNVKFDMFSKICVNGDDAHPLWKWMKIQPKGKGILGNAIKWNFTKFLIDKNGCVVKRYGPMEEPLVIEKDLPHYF

As to `Cc1cccc([C@H](C)c2cnc[nH]2)c1C`, the Potency result in experiment [1], in [2], in experiment [3], in [5], in [6] and in experiment [8] was “inactive” throughout. The Potency result in experiment [11], in [12], in experiment [14], in [18], in [19] and in experiment [20] was “inactive” each time. Besides, the Potency in experiment [4] is 7.94 µM (active); in [7], 7.08 µM (active); in experiment [9] it was 11.2 µM (active); in [10], 7.08 µM (active); in [13], 10.7 µM (active); in [15], 11.2 µM (active). Besides, the Potency is 8.49 µM (active) in experiment [16], 12.6 µM (active) in [17], 4.47 µM (active) in experiment [21] and 10.7 µM (active) in [22].
